DT40 TDP1 no CPT = qHTS for Inhibitors of human tyrosyl-DNA phosphodiesterase 1 (TDP1): qHTS in cells in absence of CPT | DT40 Tdp1-/- hTDP1 cells, no CPT, ATP luminescence, 48 h | Potency, µM (series often up to 46.2 µM), for inactives: at the top dose activity change, negative = growth inhibition, actives largely listed as inhibitors | 420,000 tested, 15% active; further: nearly all actives have a fitted effect of over 55% in size
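Growth of hTDP1-complemented DT40 Tdp1-knockout cells is measured by ATP luminescence after at least 48 hr compound exposure at 37 °C, with DMSO substituting for the 20 nM CPT used in the parallel screen.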
HT1080 IDH1KD tx = kills HT-1080 cells with IDH1 knockdown; HT-1080 IDH1 knockdown viability, ATP luminescence, 48 h; Potency, µM (highest dose often 46.1 µM), for inactives: at the highest dose activity, negative = toxicity, usual class: cytotoxic; 360,000 tested, 2% active; AID 686971;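 further: 0% = DMSO wells and -100% = cell-free medium wells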
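Viability of IDH1-knockdown HT-1080 fibrosarcoma cells was assessed by CellTiter-Glo after 48 h at 37 °C with titrated compound; concentration-effect curves were classified by fit quality and response size.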
KB-3-1 cytotox = KB-3-1 parental cell cytotoxicity | KB-3-1 viability, CellTiter-Glo ATP luminescence, 72 h | Potency, µM (series often up to 46.1 µM), usual class: cytotoxic | 400,000 tested, 1.4% active | AID 1347075; further: nearly all actives have a fitted effect of over 60% in size
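Multi-concentration cytotoxicity screen in KB-3-1 cells grown in DMEM lacking phenol red with 10% FBS. After 72 h at 37 °C with compound, ATP-dependent luminescence was recorded.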
DT40 TDP1 CPT = DT40-hTDP1 cell growth loss with CPT | chicken DT40 Tdp1-/-;hTDP1 cells + 20 nM CPT, ATP luminescence, 48 h | Potency, µM (titrated, usually from 46.2 µM), for the others: top-dose activity change, negative = growth inhibition, hits mostly inhibitors | 420,000 tested, 12% active | AID 686979; further: nearly all actives have a fitted effect of over 55% in size
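Cell growth measured by CellTiter-Glo luminescence after a minimum 48 h, 37 C compound exposure with 20 nM CPT in Tdp1-knockout DT40 cells stably expressing hTDP1, seeded 400/well; qHTS titration format.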
HT1080-NT tox = kills 2HG-producing HT-1080-NT fibrosarcoma cells. HT-1080-NT fibrosarcoma viability, CellTiter-Glo ATP luminescence, 48 h. Potency, µM (highest dose often 46.1 µM), for the others: at the top dose activity, negative = less viability, usual class: cytotoxic. 360,000 tested, 1.6% active. AID 686970;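 further: NT is the 2HG producing partner of a matched IDH1 knockdown line; 0% = DMSO-treated cells and -100% = media-only wells without cells; nearly all actives have a fitted effect of over 55% in size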
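Compounds were tested in concentration-response format on HT-1080-NT cells for 48 hours at 37 degrees C. Cell viability came from CellTiter-Glo luminescence; curves were classified by r2, response magnitude and activity.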
KB-V1 MDR tox = kills drug-selected multidrug resistant KB-V1 cells; AID 1347076; Potency, µM (series often up to 46.1 µM), most hits filed as cytotoxic; KB-V1 MDR cells viability, CellTiter-Glo, 72 h; 400,000 tested, 3.4% active; further: nearly all actives have a fitted effect of over 60% in size
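In this primary screen, KB-V1 cells overexpressing P-gp are incubated with library compounds (lowest to highest concentration) for 72 h at 37 degrees C before a luminescent ATP viability read.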
The depositor's hits bear a star; i = inactive; ? = inconclusive; · = no result shown; ! = repeats disagree. This is a sample that favours compounds with a hit; in the whole collection about 19% have one here. The call rests on the fitted dose curve; in most records, active means well fitted curve in the direction sought with a large enough effect; inconclusive means small, poorly fitted or top-dose-only effect, or another doubt; inactive means no such curve, though single readings can be large; an effect the other way counts as inactive or inconclusive. Unless noted, on the % scale 0 is the no-effect control and ±100 the full control effect; potency means the concentration at half of the fitted maximal effect.

SMILES | DT40 TDP1 no CPT | HT1080 IDH1KD tx | KB-3-1 cytotox | DT40 TDP1 CPT | HT1080-NT tox | KB-V1 MDR tox
CCOc1cc(/C=N/NC(=S)Nc2ccccc2C(F)(F)F)ccc1OCC(=O)N1CCOCC1 | 8.2µM* | -2% | i | 5.8µM* | -1% | ?
O=C(N/N=C/c1c[nH]c2ccccc12)c1ccn[nH]1 | 2% | -1% | i | -3% | 4% | i
COc1ccc(C(=O)Cn2c(NCCCO)nc3ccccc32)cc1 | ? | -1% | i | ? | -9% | ?
COC(=O)c1sc2ccccc2c1NC(=O)c1ccc(S(=O)(=O)N2CC(C)CC(C)C2)cc1 (stereo not drawn) | 18µM* | -6% | i | 21µM* | 5% | i
Cc1nn(CC(=O)Nc2ccc3c(c2)CCC3)c(C)c1[N+](=O)[O-] | -20% | -5% | i | -29% | -4% | 18µM*
Cc1cc2c(cc1C)-n1nnnc1C(N1CCCC1)C(=O)N2 (stereo not drawn) | -29% | 9% | i | -16% | 12% | i
CSCC[C@H](NC(=O)[C@H](Cc1ccc(OS(=O)(=O)O)cc1)NC(=O)[C@@H](N)CC(=O)O)C(=O)NCC(=O)N[C@@H](Cc1c[nH]c2ccccc12)C(=O)N[C@@H](CCSC)C(=O)N[C@@H](CC(=O)O)C(=O)N[C@@H](Cc1ccccc1)C(N)=O | -27% | · | · | 6% | · | ·
Cc1ccc(S(=O)(=O)c2nnn3c2nc(N2CCC(C)CC2)c2cc(Cl)ccc23)cc1C | 21µM* | · | i | ? | · | i
O=C(O)c1ccc(N2C(=O)c3[nH]nc(-c4ccccc4)c3C2c2cccc(F)c2)cc1 (stereo not drawn) | -5% | · | i | -12% | · | i
O=C(NC(=S)N1CCCC(C(F)(F)F)C1)c1ccc(F)cc1 (stereo not drawn) | 23µM* | -13% | i | 18µM* | 0% | i
CN(C)CC1CCCCC1C1(O)c2ccccc2CSc2sccc21 (stereo not drawn) | ? | 18µM* | i | ? | 18µM* | i
COC(=O)CSc1nc(NCc2ccccc2)nc(N(C)C)n1 | -16% | 4% | i | -4% | 3% | i
CCOC(=O)C1(Cc2cccc(F)c2)CCN(Cc2cnc(C)s2)CC1 | 23µM* | 0% | i | 26µM* | -4% | ?
CCOc1ccccc1CN1CCC(n2nccc2NC(=O)CCc2ccccc2)CC1 | ? | 29% | i | ? | 6% | ?
CC(NCc1ccc(N(C)C)cc1)C1CC2CCC1C2 (stereo not drawn) | ? | 4% | i | ? | -2% | i
CC(=O)c1cccc(NC(=O)C2C(c3ccccc3)C2(Cl)Cl)c1 (stereo not drawn) | -22% | -12% | i | -23% | -5% | i
COc1ccc(-n2nc3c(N4CCC(C(=O)NCc5cccc(F)c5)CC4)nnc(C)c3c2C)cc1 | 10µM* | · | i | 9.2µM* | · | i
CC12CN(S(=O)(=O)c3ccccc3)CC(C)(CN(S(=O)(=O)c3ccccc3)C1)C2 | ? | 2% | i | 2.3µM* | 19% | i
Cc1ccc(SCC(=O)Nc2cc(C)on2)cc1 | -2% | 1% | i | ? | 8% | i
COc1ccc(NC2CCCN(C(=O)c3cn(C)c4ccccc34)C2)cc1 (stereo not drawn) | 4% | -9% | i | -16% | -6% | i
CCOC(=O)Cc1nn(Cc2nc(-c3ccc(C)cc3)cs2)c(=O)c2ccccc12 | ? | -8% | i | -23% | 16µM* | ?
Cc1nc(C)c(-c2csc(Nc3ccccn3)n2)s1 | ? | -12% | ? | -60% | ? | i
CCN(CC(=O)Nc1cc(Cl)ccc1C)C(=O)c1ccc(N2CCCC2=O)cc1 | -5% | 7% | i | -12% | 12% | i
CCc1nc2nc(C)c(NS(=O)(=O)c3ccc(C)cc3)c(=O)n2[nH]1 | -2% | · | i | 1% | · | i
c1csc(-c2nc(N3CCN(Cc4ccc5c(c4)OCCO5)CC3)c3ccccc3n2)c1 | ? | 6% | · | ? | -2% | ·
SMILES | DT40 TDP1 no CPT | HT1080 IDH1KD tx | KB-3-1 cytotox | DT40 TDP1 CPT | HT1080-NT tox | KB-V1 MDR tox
Cc1ccc(Cl)cc1-n1ncc2c(NCCC3=CCCCC3)ncnc21 | ? | · | i | 16µM* | · | ?
O=C(Cn1cnc2c(cnn2-c2ccc(F)cc2)c1=O)N1CCCc2ccccc21 | -24% | -11% | ? | -3% | -1% | 2.9µM*
COc1ccc(C2(CNC(=O)c3cc(OC)c(OC)c(OC)c3)CCCC2)cc1OC | ? | -22% | i | ? | -23% | i
COC(=O)c1ccc2nc(-c3ccco3)c(Cc3ccccc3C(F)(F)F)n2c1 | ? | -28% | i | ? | 2% | i
O=[N+]([O-])c1cccc(-c2nnc3ccc4ccccc4n23)c1 | 13µM* | 0% | i | 16µM* | 1% | i
COc1ccc(-c2noc(N3CCC(C(=O)N4CCN(c5ccccc5F)CC4)CC3)n2)cc1 | 5.2µM* | · | i | ? | · | i
Cc1ccc2nc(Cl)c3cc(C(=O)NCCCN4CCCC4)sc3c2c1 | 5.8µM* | ? | ? | 5.8µM* | 18µM* | i
O=S1(=O)CC(N2CCN(CC3CC3)CC2)CN1Cc1cn(Cc2ccccc2C(F)(F)F)nn1 (stereo not drawn) | -12% | 0% | i | -3% | 25% | i
CCOC(=O)C1CCCN(S(=O)(=O)c2cc(C(=O)OC)n(C)c2)C1 (stereo not drawn) | 16µM* | -9% | ? | 16µM* | -9% | ?
O=[N+]([O-])c1cc(F)c2cccnc2c1O | 7.3µM* | ? | ? | 9.2µM* | -26% | i
CC(=O)c1c(OC(=O)c2ccccc2)ccnc1C(F)(F)F | 14% | 8% | i | 5% | 5% | i
Cc1nc(CSc2nnc(Nc3cccc(C)c3C)s2)cs1 | -11% | 13% | i | 0% | 18% | 18µM*
CCN(c1ccccc1)S(=O)(=O)c1ccc(C(=O)N(CCCN(C)C)c2nc3c(C)cccc3s2)cc1 | ? | ? | i | ? | ? | i
COc1cccc(-c2cncnc2NC2CCNCC2)c1 | -4% | · | · | 3% | · | ·
